# Assay outcomes deposited in PubChem BioAssay by National Center for Advancing Translational Sciences (NCATS).
# Sm TGR inh: S. mansoni TGR enzyme inhibition; purified TGR, DTNB reduction, TNB absorbance 405 nm; Potency, µM (doses to about 114 µM), for inactives: at the top dose activity change, negative = inhibition, hits mostly inhibitors; Q962Y6; actives 3% (n = 360,000); AID 485364; further: potency means the concentration at half of the fitted maximal effect; on the % scale 0 is the no-effect control and ±100 the full control effect; nearly all actives have a fitted effect of over 60% in size
#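 First, TGR (20 nM dispensed) and NADPH were mixed with compound. Second, a 15 min room-temperature incubation followed. Third, further NADPH and then DTNB were added to start the reaction. Finally, TNB absorbance was monitored kinetically.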
# HCV inhibitor: HCV inhibition; Huh7.5.1 HCVcc-Cre infection, luciferase reporter, 44 h; Potency, µM (series often up to 41.8 µM), for the others: at the highest dose activity change, negative = inhibition, hits mostly inhibitors; actives 3.4% (n = 340,000); AID 651820; further: potency means the concentration at half of the fitted maximal effect; on the % scale 0 is the no-effect control and ±100 the full control effect
#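 Reporter virus HCVcc-Cre (~0.5 moi) infects cells exposed to compound; seeding density 1,000 cells/well with 4 h settling beforehand. Luminescence, 15 sec read, taken 44 h post-infection following a 15 min RT substrate incubation.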
# SARS PLP yeast: inhibitors of SARS-CoV papain-like protease in yeast; S. cerevisiae expressing SARS-CoV PLpro, growth rescue; Potency, µM (series often up to 32.9 µM), inactives show at the highest dose activity, positive = growth rescue, actives largely listed as activators; actives 0.19% (n = 330,000); calls by dose curve; further: potency means the concentration at half of the fitted maximal effect; 0% is about no effect; nearly all actives have a fitted effect of over 55% in size
# HCMV antiviral: blocks human cytomegalovirus replication; actives 4.5% (n = 410,000); AID 1259415; HFF cells, HCMV-luciferase reporter, 72 h; active compounds read low; activity change, negative = inhibition, % at 57.5 µM; in the data active means activity change below about -60%; inconclusive means no clear call, values can overlap the other calls; inactive means above about -39%; further: on the % scale 0 is the no-effect control and ±100 the full control effect
#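 Compounds were evaluated in HFFs infected with an HCMV luciferase reporter virus (MOI 1 PFU/cell). Luciferase in lysates collected 72 h post infection served as the replication measure.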
# Pf growth 96h: P. falciparum growth inhibition at 96 hours; actives 6.9% (n = 320,000); P. falciparum luciferase reporter growth, 96 h; Potency, µM (series often up to 28.7 µM), for inactives: top-dose activity change, negative = inhibition, actives largely listed as inhibitors; AID 504834; further: potency means the concentration at half of the fitted maximal effect; on the % scale 0 is the no-effect control and ±100 the full control effect
#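 Cell-based qHTS: luciferase-tagged P. falciparum in erythrocytes (2% hematocrit, 0.05% parasitemia final) incubated with compounds for 96 hours, 37 C, 5% CO2; luciferase detection reagent then added and luminescence measured.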
# Pf growth 48h: inhibits P. falciparum growth in the first generation, 48 h. P. falciparum luciferase growth in erythrocytes, 48 h. Potency, µM (top dose mostly 28.7 µM), for inactives: at the highest dose activity change, negative = inhibition, hits mostly inhibitors. actives 5.9% (n = 310,000); further: potency means the concentration at half of the fitted maximal effect; on the % scale 0 is the no-effect control and ±100 the full control effect
#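 First compound was added to culture medium, then infected red cells at 0.1% parasitemia and 2% hematocrit (final). After incubation at 37 C under 5% CO2, luciferase detection reagent was dispensed and light output recorded.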
# An asterisk follows results filed as active; u = inconclusive; x = not tested or not shown; [ ] = dose if it differs, or a comment. Hits are enriched below; roughly 15% of the tested compounds scored in any of these assays. Unless noted, the call rests on the fitted dose curve; in most records, active means well fitted curve in the direction sought with a large enough effect; inconclusive means small, poorly fitted or top-dose-only effect, or another doubt; inactive means no such curve, though single readings can be large; an effect the other way counts as inactive or inconclusive.
SMILES,Sm TGR inh,HCV inhibitor,SARS PLP yeast,HCMV antiviral,Pf growth 96h,Pf growth 48h
Cn1c(=O)[nH]c(=O)c2c1nc(CN1CCN(c3ccccc3F)CC1)n2Cc1ccc(F)cc1,-4%,x,x,-38,x,x
CCc1cc(C(=O)OC)c(NC(=O)CCCC(=O)O)s1,-10%,27%,13%,36,48%,23%
COCCn1c(SCC(=O)Nc2ncc(C)s2)nc2sc3c(c2c1=O)CCC3,-7%,2.2µM*,-5%,x,-18%,u
CCCOC(=O)CN1C(=O)c2ccc(C(=O)OCCC)cc2C1=O,-26%,11%,2%,-1,x,3%
c1ccc(Cn2nnnc2C(c2ccccc2)N2CCN(c3nc4ccccc4s3)CC2)cc1 (stereo not given),0%,8%,-2%,-2,-2%,7%
COc1ccc(S(=O)(=O)N2CCOCC2)cc1NC(=O)c1cc(=O)[nH]c2ccccc12,16%,-10%,-2%,10,u,-29%
Cc1cc(C)cc(N(CC(=O)NCc2ccccc2)C(=O)CCC(=O)Nc2ccccn2)c1,-8%,u,0%,9,5%,2.1µM*
Cc1ccc(S(=O)(=O)N(CC(O)CN(C)C)c2ccccc2)cc1 (stereo not given),-10%,1%,2%,22,2.6µM*,-16%
CNc1nc(C(=O)O)nc(N2CCOCC2)n1,11%,25%,3%,-105*,u,23%
CCN(CC(=O)Nc1c(F)cccc1F)C(=O)c1ccc2c(c1)S(=O)(=O)N=C1CCCCCN12,8%,u,-10%,-22,33%,47%
COc1ccc(N2C(=O)CC(N3CCC(O)(c4cccc(C(F)(F)F)c4)CC3)C2=O)cc1 (stereo not given),40µM*,-9%,-49%,15,10%,0%
COc1ccc(C(=O)Cn2nnc(-c3ccccc3NC(=O)C3CC3)n2)cc1,1%,-13%,2%,-18,u,12µM*
CC(=O)N1CCN(S(=O)(=O)c2cccc(C(=O)NCc3ccc(F)cc3)c2)CC1,x,13%,1%,-30,x,x
OCCCN1CCN(CCCOc2ccccc2-c2ccccc2)CC1,0%,-24%,2%,-35,10µM*,u
CN(C)C(=O)C1Cc2ccccc2CN1S(=O)(=O)c1ccc(F)cc1 (stereo not given),5%,-3%,1%,-22,4.1µM*,8%
Cc1nn(C)c(C)c1NC(=O)COc1ccc(Cl)cc1,6%,11µM*,-1%,0,2%,-1%
Cc1nn(-c2ccc(N3CCCC3)nn2)c(C)c1CCC(=O)N1CCN(c2ccccc2)CC1,-2%,x,x,u,x,x
COc1ccc(C(=O)Nc2ccc(NC(=O)C3CC3)nc2)cc1,-6%,3%,4%,-34,10µM*,9%
CNC[C@H](CC1CCCCC1)NC[C@H](CO)NCCc1cccc(C(F)(F)F)c1,1%,u,-12%,-100*,1.9µM*,u
Cc1cc(C)cc(N(C(C)C(=O)NCCC2=CCCCC2)S(C)(=O)=O)c1 (stereo not given),1%,u,-8%,10,u,x
COc1cccc(C(C2C(=O)CC(C)(C)CC2=O)C2C(=O)CC(C)(C)CC2=O)c1,u,7%,0%,52,-22%,12%
Brc1ccc(Cn2c(-c3ccc(Br)o3)nc3ccccc32)o1,22µM*,-19%,-22%,27,u,u
CCOc1ccc(NC(=O)Cn2nnc(-c3ccccc3NC(=O)CC)n2)cc1,-8%,-27%,5%,-14,24%,-22%
CCOC(=O)Cc1cc(-c2ccc(F)cc2)nc2ccc3ccccc3c12,7%,-19%,9%,146,u,24%
COc1ncnc2c1oc1ccccc12,8%,17%,-1%,93,4.7µM*,128%
COc1ccc(NC(=O)Cc2csc(NC(=O)Nc3ccccc3OC)n2)c(OC)c1,0%,-28%,8%,-18,0%,-8%
CCCOC1CCCN(C(=O)c2ccc3oc(C(C)C)nc3c2)C1 (stereo not given),6%,13%,-4%,1,34%,8%
Fc1ccc(C(c2nnnn2C2CCCCC2)N2CCCC2)cc1 (stereo not given),x,24%,1%,35,-33%,13µM*
CCOc1ccccc1CN1C(=O)c2ccccc2C1C(=O)NC(C)CC (stereo not given),0%,-6%,17%,-3,8.3µM*,-30%
